Data on 38 compounds can be found in PubChem BioAssay (NCATS).

Records with an inconclusive call do not appear. Where a call stands in place of a potency, no number is given. Active and inactive are the calls of the source. Calls follow the shape of the dose curve; as a rule, active = well fitted cell-killing curve with a large enough effect; inconclusive = small, poorly fitted or top-dose-only effect, or effect the other way; inactive = no such curve, though single readings can be large or run the other way.

The first test is described as follows: Cell Viability - LYMP2-004 (AID 966). Also: nearly all actives have a fitted effect of over 65% in size. The settings on record: LYMP2-004 lymphoblastoid cell viability, qHTS; series mostly up to 92.2 µM. An outline of the steps:
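Acute toxicity is scored as a concentration-dependent drop in intracellular ATP, quantified by luciferase luminescence, in human lymphoblastoid cells exposed to compound for 24 hr. AC50 derives from Hill-equation modelling.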
(qHTS replaces the single test concentration by a dilution series.)
`CCC/C=N/O`: the Potency entry is “inactive”. On to `Nc1cccc2ccccc12`, for which the Potency result is “inactive”. Still for that read-out and setting: for `Cc1cnc[nH]1` the value was “inactive”; for `CN(C)N=O`, “inactive”; for `COc1c(C(C)(C)C)cc([N+](=O)[O-])c(C)c1[N+](=O)[O-]`, “inactive”. The same measure, in the same setting: under `C=C(Cl)CCl` stands “inactive”; under `ClCCOCOCCCl`, “inactive”. `CC12CC1(C)C(=O)N(c1cc(Cl)cc(Cl)c1)C2=O` (centres undefined): the Potency result is “inactive”.

Turning to `CC(C)(Cl)[N+](=O)[O-]`, the Potency result was “inactive”. Still for that read-out and setting: under `Cl/C=C/Cl` stands “inactive”; under `CCCCOCC1CO1` (centres undefined), “inactive”; under `C1CC2OC2CC1C1CO1` (centres undefined), “inactive”. The same measure, in the same setting: under `Brc1cccc(-c2ccccc2)c1` stands “inactive”. Still for that read-out and setting: under `Oc1c(Cl)cccc1Cl` stands “inactive”; under `ClCCOCCCl`, “inactive”. Consider `CCNCC`, for which the Potency entry is “inactive”. On the same count and under the same terms, under `CC(C)C#N` stands “inactive”; under `Cl/C=C\Cl`, “inactive”. As for `c1ccc2c(c1)CCNC2`, the Potency result was “inactive”.

For the compound `CCBr`, the Potency entry is “inactive”. With `O=[N+]([O-])c1ccc(Cl)c(Cl)c1Cl`, the Potency entry was “inactive”. On the same count and under the same terms, under `N#CCCC#N` stands “inactive”; under `Cc1ccccc1[N+](=O)[O-]`, “inactive”; under `OCCBr`, “inactive”. Still for that read-out and setting: for `C=CC(=O)OCCN(C)C` the value was “inactive”; for `CC(C)(C)C(O)(CCc1ccc(Cl)cc1)Cn1cncn1` (centres undefined), “inactive”. Still for that read-out and setting: under `N#CCCCCC#N` stands “inactive”; under `CN=C=O`, “inactive”; under `OCC(Cl)CCl` (centres undefined), “inactive”. As to `COc1ccc(C=O)cc1`, the Potency result was “inactive”. As to `Nc1ccc(Cl)c(Cl)c1`, the Potency result is “inactive”.

Consider `CC(=O)[O-].CC(=O)[O-].CC(=O)[O-].[Cr+3]`, for which the Potency result was “inactive”.

With `CC(=O)CCC(C)=O`, the Potency result is “inactive”.

With `C=CC(=O)OCC(CC)CCCC` (centres undefined), the Potency entry was “inactive”.

Another test can be described thus: Cell Viability - LYMP2-005 (AID 967).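 Also: cells exposed to compound for 24 h at 37 °C.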 The settings on record: LYMP2-005 lymphoblastoid cell viability; series mostly up to 92.2 µM. In outline: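 Acute cytotoxicity is scored as a concentration-dependent drop in intracellular ATP in human lymphoblastoid LYMP2-005 cells after 24 h compound treatment. ATP is quantified by luciferase luminescence, and AC50 is derived by Hill-equation modelling.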
As to `Oc1cccc(Cl)c1Cl`, the Potency result was “inactive”. With `CCC/C=N/O`, the Potency result is “inactive”. Same read-out and setting: under `Nc1cccc2ccccc12` stands “inactive”. As to `Cc1cnc[nH]1`, the Potency entry is “inactive”. Still for that read-out and setting: for `COc1c(C(C)(C)C)cc([N+](=O)[O-])c(C)c1[N+](=O)[O-]` the value was “inactive”. The same measure, in the same setting: under `C=C(Cl)CCl` stands “inactive”; under `ClCCOCOCCCl`, “inactive”; under `CC12CC1(C)C(=O)N(c1cc(Cl)cc(Cl)c1)C2=O` (centres undefined), “inactive”.

Consider `CC(C)(Cl)[N+](=O)[O-]`, for which the Potency entry was “inactive”. Regarding `Cl/C=C/Cl`, the Potency entry is “inactive”. In the case of `CCCCOCC1CO1` (centres undefined), the Potency entry was “inactive”. Regarding `O=C(O)c1cccc(Cl)c1`, the Potency result is “inactive”.

Turning to `C1CC2OC2CC1C1CO1` (centres undefined), the Potency entry was “inactive”.

For the compound `Brc1cccc(-c2ccccc2)c1`, the Potency result is “inactive”.

As for `Oc1c(Cl)cccc1Cl`, the Potency result is “inactive”. As to `CCNCC`, the Potency entry is “inactive”. The same measure, in the same setting: under `CC(C)C#N` stands “inactive”; under `Cl/C=C\Cl`, “inactive”. On the same count and under the same terms, under `c1ccc2c(c1)CCNC2` stands “inactive”.

Regarding `CCBr`, the Potency result was “inactive”. Still for that read-out and setting: under `O=[N+]([O-])c1ccc(Cl)c(Cl)c1Cl` stands “inactive”. As to `N#CCCC#N`, the Potency result is “inactive”. The same measure, in the same setting: for `Cc1ccccc1[N+](=O)[O-]` the value was “inactive”; for `OCCBr`, “inactive”. Same read-out and setting: for `C=CC(=O)OCCN(C)C` the value was “inactive”; for `CC(C)(C)C(O)(CCc1ccc(Cl)cc1)Cn1cncn1` (centres undefined), “inactive”. For the compound `N#CCCCCC#N`, the Potency entry is “inactive”.

Regarding `c1ccc(C2CO2)cc1` (centres undefined), the Potency entry is “inactive”. Still for that read-out and setting: under `CCCCCC[N+](=O)[O-]` stands “inactive”; under `OCC(Cl)CCl` (centres undefined), “inactive”.

`COc1ccc(C=O)cc1`: the Potency entry was “inactive”. With `Nc1ccc(Cl)c(Cl)c1`, the Potency result was “inactive”. Take `CC(=O)[O-].CC(=O)[O-].CC(=O)[O-].[Cr+3]`: the Potency entry is “inactive”. The same measure, in the same setting: under `CC(=O)CCC(C)=O` stands “inactive”. On the same count and under the same terms, under `C=CC(=O)OCC(CC)CCCC` (centres undefined) stands “inactive”.
